ClpP mod = qHTS Assay for Activators of ClpP; purified B. subtilis ClpP, FRET peptide cleavage, 20 min; Potency, µM (series often up to 57.5 µM), inactives show at the top dose activity change, negative = active; 1.9% of 340,000 active; active = well fitted falling curve with a large enough effect; inconclusive = small, poorly fitted or top-dose-only effect; inactive = no such curve, though single readings can be large or run the other way; note: potency is the fitted concentration of half-maximal effect; the source files actives as falling curves though it sought activators and does not explain the sign; nearly all actives have a fitted effect of over 65% in size
Target sequence (P80244 whole entry, looked up): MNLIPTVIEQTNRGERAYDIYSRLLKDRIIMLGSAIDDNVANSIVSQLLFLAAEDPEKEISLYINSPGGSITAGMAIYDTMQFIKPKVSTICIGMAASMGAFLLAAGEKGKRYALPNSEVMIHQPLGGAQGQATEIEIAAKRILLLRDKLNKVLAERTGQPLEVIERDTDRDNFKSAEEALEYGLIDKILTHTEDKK
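FRET quenching reversal measured ClpP activation: 10 microg/mL B. subtilis ClpP at pH 8 with the FRET-FV decapeptide, read at 430 nm after 320 nm excitation. The 20-min minus 0-min signal was scaled between DMSO/no-enzyme wells and ADEP (5.8 microM final).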
HEK293 tox = cytotoxic in the GLP-1 receptor inverse agonist counter-screen; Potency, µM (doses to about 38.3 µM), inactives show top-dose activity change, negative = inhibition, most hits filed as inhibitors; 0.13% of 410,000 active; HEK293 cAMP-luciferase reporter cells, luminescence, 24 h; AID 624418;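 note: loss of luciferase light is scored as toxicity; potency is the fitted concentration of half-maximal effect; % is set by controls: 0 for no effect and ±100 for the full control effect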
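Luminescence readout: signal drop marks cytotoxicity. Plated cells grew 12 h at 37 °C, 5% CO2, received 23 nL compound for 24 h, then got luciferase reagent, read after 12 min at RT.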
p53 reactivation = re-activators of mutant p53; H1299 p53-A138V BP100-luciferase reporter, luminescence, 24 h; Potency, µM (series often up to 92.2 µM), inactives show at the top dose activity change, positive = activation, most hits filed as activators; 0.063% of 320,000 active; note: potency is the fitted concentration of half-maximal effect; % of control where 0% means no effect; nearly all actives have a fitted effect of over 45% in size
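p53-null H1299 cells stably carrying temperature-sensitive p53-A138V and a BP100-luciferase reporter were pinned with compounds (4-point, 1:5 series) and held 24 hrs at 37 deg C. Luminescence was read 10 min after detection reagent.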
LDHA block = blocks human lactate dehydrogenase A; activity change, % (values are at about 110 or 230 µM); P00338; AID 1347041; purified LDHA, NADH/diaphorase-resazurin fluorescence; hits give low values; 0.15% of 480,000 active; in the data active = activity change below about -30%; inconclusive = mostly about -25% to -30%;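 note: plate controls were DMSO wells for no effect and wells without enzyme for full effect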
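LDH5 2 nM; NADH 0.06 mM, pyruvate 0.2 mM; 200 mM Tris pH 7.4, EDTA, Tween-20; 5 min RT. Detection: diaphorase 0.133 mg/mL + resazurin 37 µM, fluorescence ex540/em590 at 0 and 20 min; normalized to enzyme-free and DMSO wells.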
GLP-1R agonist = GLP-1 receptor (human) agonism; P43220; HEK293 GLP-1R CRE-luciferase, luminescence, 4-6 h; cells express a hypersensitive GLP-1R form; Potency, µM (highest dose often 45.6 µM), for the others: at the highest dose activation, hits mostly activators; 0.007% of 380,000 active; AID 624172; note: potency is the fitted concentration of half-maximal effect; % of control where 0% means no effect
Target sequence (P43220 whole entry, looked up): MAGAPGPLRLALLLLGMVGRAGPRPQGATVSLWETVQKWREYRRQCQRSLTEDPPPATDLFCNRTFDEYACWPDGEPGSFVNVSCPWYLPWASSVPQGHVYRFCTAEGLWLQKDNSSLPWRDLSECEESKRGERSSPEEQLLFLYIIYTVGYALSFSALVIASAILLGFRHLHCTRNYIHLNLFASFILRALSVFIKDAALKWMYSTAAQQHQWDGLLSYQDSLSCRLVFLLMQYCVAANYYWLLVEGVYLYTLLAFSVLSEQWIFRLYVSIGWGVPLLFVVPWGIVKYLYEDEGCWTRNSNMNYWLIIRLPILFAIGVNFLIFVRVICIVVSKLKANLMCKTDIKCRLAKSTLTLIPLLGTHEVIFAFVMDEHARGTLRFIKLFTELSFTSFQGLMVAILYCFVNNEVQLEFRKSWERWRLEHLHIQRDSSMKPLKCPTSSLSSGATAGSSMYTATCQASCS
GLP1R inv ag = acts as inverse agonist at human GLP-1 receptor. 1.6% of 410,000 active. P43220. HEK293 GLP-1R CRE-luciferase, luminescence, 24 h; GLP-1R form is constitutively active. Potency, µM (highest dose often 38.3 µM), without a hit: at the highest dose activity change, negative = inhibition, most hits filed as inhibitors; note: potency is the fitted concentration of half-maximal effect; % is set by controls: 0 for no effect and ±100 for the full control effect; nearly all actives have a fitted effect of over 55% in size
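Readout was luciferase luminescence, measured 12 min after detection reagent at room temperature. Beforehand, GLP-1R reporter HEK293 cells had sat 12 h, then received compounds for 24 hr at 37 deg C.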
* marks the source's active call; other numbers are inactive results; ? = inconclusive; . = no result given; [ ] = another dose, or the depositor's remark. Sampled rows, rich in hits. Any-hit rate of the full collection: about 2.9%. Unless noted, calls come from the whole dose curve; as a rule, active = well fitted curve in the direction sought with a large enough effect; inconclusive = small, poorly fitted or top-dose-only effect, or another doubt; inactive = no such curve, though single readings can be large; an effect the other way counts as inactive or inconclusive.

SMILES	ClpP mod	HEK293 tox	p53 reactivation	LDHA block	GLP-1R agonist	GLP1R inv ag
CCOc1ccc(Cn2nnc(C(=O)Nc3ccc(Cl)cc3)c2N)cc1	-0.8%	3.3%	.	5.0	-0.4%	3.8%
O=C(Nc1cccc(NC(=O)c2ccccc2Cl)c1)c1ccc(F)cc1	-2.8%	5.3%	-0.4%	-1.5	3.1%	?
CC(=O)c1c(C)[nH]c(C(=O)CSc2cc(Cl)ccc2Cl)c1C	.	.	.	3.0	.	.
CCOc1cc(N2CCOCC2)c(OCC)cc1NC(=O)c1ccc(OC)cc1	.	-0.5%	-2.6%	3.9	12.9%	-1.8%
O=C(Nc1ccccc1)Nc1cccc2ccccc12	.	-8.0%	9.7%	-8.7	11.5%	?
Cc1onc(-c2ccccc2)c1C(=O)Nc1ccccc1NC(=O)c1c(-c2ccccc2)noc1C	0.9%	-2.0%	13.3%	-3.9	-3.9%	9.4%
CCCCn1c(=O)nc2n(-c3ccccc3)c3ccccc3cc-2c1=O	25.1µM*	270.1%	-5.5%	4.4	7.8%	-0.5%
C[C@H](CO)N1C[C@H](C)[C@@H](CN(C)S(=O)(=O)c2ccc(F)cc2)Oc2ccc(NC(=O)Nc3ccc(C(F)(F)F)cc3)cc2C1=O	-0.8%	-27.0%	-7.7%	6.0	-4.2%	?
Brc1ccc(CN2CCSCC2)cc1	-0.7%	-8.7%	2.2%	-30.2*	-0.2%	0.0%
O=C(N/N=C/c1ccc(OC(F)F)cc1OC(F)F)c1ccc(Br)cc1	-0.4%	1.3%	-2.6%	-6.1	5.5%	?
Cc1cc(C(=O)OCC(=O)Nc2ccccc2C(C)C)c2ccccc2n1	.	.	.	-39.9*	.	.
Cc1ccc(Cn2nc(C)cc2C(=O)Nc2ccc(Cl)cc2)cc1	.	0.0%	11.8%	1.5	12.5%	4.47µM*
C=CCn1c(SCC(=O)Nc2ccc(F)cc2F)nc2c([nH]c3ccccc32)c1=O	-4.7%	2.8%	24.7%	-9.2	-3.4%	33.6%
Cc1cccn2c(=O)c(C=Nc3ccccc3)c(NCCO)nc12	4.3%	-3.7%	1.8%	-1.5	11.0%	5.8%
Cc1[nH]nc2oc(=O)c(CCO)c(C)c12	?	-5.7%	-2.9%	0.0	-1.4%	6.9%
COc1ccc(Br)cc1C(C[N+](=O)[O-])c1c(N)n(C)c(=O)n(C)c1=O (centres undefined)	-2.7%	10µM*	-14.6%	2.0	-2.1%	?
COc1cc(S(=O)(=O)N2CCN(C)CC2)c(OC)cc1Cl	0.2%	-1.6%	4.0%	-0.2	11.2%	-9.4%
Cc1nc(-c2nc(C(=O)NNS(C)(=O)=O)cs2)cs1	-0.8%	-5.4%	1.0%	0.6	0.8%	8.5%
CC(Nc1nc(-c2ccc(F)cc2)cs1)c1nc2cc(C(F)(F)F)ccc2n1CCCO (centres undefined)	-2.2%	-8.5%	.	-1.0	-1.0%	7.94µM*
Cc1cccn2c(=O)c(C=Nc3ccc(Cl)cc3)c(NCCO)nc12	28.2µM*	-2.5%	-4.5%	-2.4	-2.3%	14.7%
Cc1ccc(NC(=O)Nc2cc(C(F)(F)F)c[nH]c2=O)cc1	.	-10.7%	1.7%	-10.0	11.5%	10µM*
COc1ccc(-c2n[nH]c(C(F)(F)F)c2-c2cc3ccccc3o2)c(O)c1	25.1µM*	?	-5.2%	-10.3	-3.3%	?
COc1cc2[nH]c(=O)n(CCCCCC(=O)NCCCN3CCCC3=O)c(=O)c2cc1OC	28.2µM*	14.3%	5.0%	-6.3	-6.1%	47.3%
Cc1cccc(C(=O)NNC(=O)c2ccc3ccccc3c2)c1	-9.9%	4.0%	.	-38.5*	0.4%	5.8%
O=C(OCc1ccccc1)N1CCC2CC1c1cc(/C=C/CCCSc3ncccn3)ccc12 (centres undefined)	-0.6%	2.6%	.	-34.0*	20.3%	?
SMILES	ClpP mod	HEK293 tox	p53 reactivation	LDHA block	GLP-1R agonist	GLP1R inv ag
CCC(CC)C(=O)N1N=C(c2ccc(NS(C)(=O)=O)cc2)CC1c1ccc(C)cc1 (centres undefined)	3.7%	-26.6%	-1.5%	-9.9	15.4%	8.91µM*
Cc1oc(-c2ccccc2)cc1C(=O)Nc1cccc(C(=O)O)c1	-4.2%	2.0%	?	-4.6	-10.9%	6.9%
COc1ccc(N2CCN(c3ncnc4scc(-c5ccc(F)cc5)c34)CC2)cc1	-20.9%	-11.1%	-10.2%	-1.8	0.6%	?
CN1C(=O)C2(N=c3ccccc3=N2)c2ccccc21	12.6µM*	9.1%	0.4%	-4.5	16.8%	86.8%
O=C(CC(=O)OCc1ccccc1)OCc1ccccc1	0.1%	-3.1%	.	-1.9	-1.6%	1.3%
CCc1ccc(/C=C2/Sc3ccccc3N(CC(=O)NCCCOC)C2=O)cc1	.	.	-3.0%	.	.	.
N#Cc1nc(-c2ccc(OCc3ccc(Cl)cc3)cc2)oc1NCc1cccnc1	28.2µM*	-13.3%	21.7%	-3.4	0.0%	-11.6%
CN1CCN(c2ccc(Nc3c4ccccc4nc4ccccc34)cc2)CC1	.	.	.	7.9	.	.
COc1ccc(-n2cc(-c3ccccc3)c3c(N4CCOCC4)ncnc32)cc1	.	-15.3%	-5.2%	0.1	8.0%	3.55µM*
COc1ccc(C(=O)NCC(=O)N/N=C/c2cccc(OC(=O)c3ccco3)c2)cc1OC	0.6%	9.4%	-2.0%	-0.9	-1.0%	11.2%
COC(=O)c1ccc(C2=NOC(C)(c3sc(-c4ccc(Cl)cc4)nc3C)C2)cc1 (centres undefined)	25.1µM*	0.7%	6.4%	-3.4	1.0%	34.5%
COc1ccc(NC(=O)CSc2nnnn2C)cc1	.	7.4%	-1.7%	-2.1	1.1%	9.0%
O=C(Nc1ccc2ccccc2c1)c1ccc(Cl)cc1	-3.5%	-4.6%	?	-2.4	-1.8%	-25.3%
CC[n+]1c(/C=C2\Sc3ccccc3N2C)ccc2cccc(C)c21	0.6%	?	0.4%	-10.0	-2.5%	12.6µM*
Cc1ccc(C)c(Nc2nc3c(S(=O)(=O)c4ccc(C(C)C)cc4)nnn3c3ccsc23)c1	35.5µM*	21.0%	.	-3.9	.	30.6%
CC(=O)Oc1ccc2ccccc2c1C(NC(=O)Cc1ccccc1)c1ccccc1Cl (centres undefined)	-2.7%	?	-2.7%	-1.7	-14.4%	5.62µM*
COc1ccccc1N1CCN(C(=O)CSc2nc3ccccc3nc2Cc2ccccc2)CC1	0.5%	-15.0%	.	2.1	2.2%	11.2µM*
